This is an account of results in PubChem BioAssay (EPA / NIEHS).

Calls of active or inactive are those of the source. How the source made its calls: active means hit-call score of the fitted dose curve at least 0.9, where 1 is the maximum; inconclusive means response in the unintended direction; inactive means score below 0.9.

Androgen Receptor/SRC-1 Co-activator, AR (gene 367), sequence (P10275 whole entry, looked up, the tested form may be a part): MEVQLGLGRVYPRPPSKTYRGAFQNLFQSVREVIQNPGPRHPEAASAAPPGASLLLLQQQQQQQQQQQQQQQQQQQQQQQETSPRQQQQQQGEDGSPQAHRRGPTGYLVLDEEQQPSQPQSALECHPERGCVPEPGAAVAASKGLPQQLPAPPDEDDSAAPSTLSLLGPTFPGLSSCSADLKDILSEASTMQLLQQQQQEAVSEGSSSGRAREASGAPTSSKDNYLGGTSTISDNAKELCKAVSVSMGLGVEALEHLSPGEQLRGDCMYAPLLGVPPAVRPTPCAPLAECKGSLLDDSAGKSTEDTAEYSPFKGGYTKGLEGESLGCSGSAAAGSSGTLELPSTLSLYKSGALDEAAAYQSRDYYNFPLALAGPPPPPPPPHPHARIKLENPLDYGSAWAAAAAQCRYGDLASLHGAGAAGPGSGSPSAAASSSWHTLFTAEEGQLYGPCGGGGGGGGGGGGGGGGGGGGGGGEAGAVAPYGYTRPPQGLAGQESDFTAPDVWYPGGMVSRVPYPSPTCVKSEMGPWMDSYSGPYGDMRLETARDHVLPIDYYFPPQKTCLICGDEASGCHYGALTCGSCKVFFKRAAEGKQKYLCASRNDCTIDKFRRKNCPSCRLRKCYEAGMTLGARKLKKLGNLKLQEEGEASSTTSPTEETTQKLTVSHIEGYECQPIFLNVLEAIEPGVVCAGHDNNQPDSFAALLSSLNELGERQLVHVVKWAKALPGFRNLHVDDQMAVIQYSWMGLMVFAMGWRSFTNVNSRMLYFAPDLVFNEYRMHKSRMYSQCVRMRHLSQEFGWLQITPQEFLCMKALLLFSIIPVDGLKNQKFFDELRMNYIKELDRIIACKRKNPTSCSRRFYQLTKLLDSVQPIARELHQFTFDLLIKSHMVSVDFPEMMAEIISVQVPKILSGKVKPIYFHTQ

In the experiment the target is Androgen Receptor/SRC-1 Co-activator, AR (gene 367) (UniProt P10275). Briefly: OT_AR_ARSRC1_0960: Odyssey Thera (OT) 16-hour HEK293T Protein-Complementation Assay for Androgen Receptor/SRC-1 Co-activator (AID 2283353).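 Further: actives raise the signal above DMSO so potency reflects increased AR and SRC-1 complex.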 As to the method:
OT_AR_ARSRC1_0960 is a cell-based, single-readout assay that uses HEK293T, a human kidney cell line, with measurements taken at 16 hours after chemical dosing in a 384-well plate.OT_AR_ARSRC1_0960 is one of one assay component(s) measured or calculated from the OT_AR_ARSRC1_0960 assay. It is designed to make measurements of protein fragment complementation, a form of binding reporter, as detected with fluorescence intensity signals by Protein-fragment Complementation technology.Data from the assay component OT_AR_ARSRC1_0960 was analyzed into 1 assay endpoint. This assay endpoint, OT_AR_ARSRC1_0960, was analyzed in the positive analysis fitting direction relative to DMSO as the negative control and baseline of activity. Using a type of binding reporter, measures of receptor for gain-of-signal activity can be used to understand the binding at the pathway-level as they relate to the gene AR. Furthermore, this assay endpoint can be referred to as a primary readout, because the performed assay has only produced 1 assay endpoint. To generalize the intended target to other relatable targets, this assay endpoint is annotated to the nuclear receptor intended target family, where the subfamily is steroidal.
Protein-fragment complementation assay, or PCA, is a method for the identification and quantification of protein-protein interactions. In the PCA, the proteins of interest ("bait" and "prey") are each covalently linked to fragments of a third protein (e.g. DHFR, which acts as a "reporter"). Interaction between the bait and the prey proteins brings the fragments of the reporter protein in close proximity to allow them to form a functional reporter protein whose activity can be measured. The OT AR / SRC-1 assay assessed androgen receptor chemical interactions using a rapidly maturing, intensely fluorescent mutant of YFP known as Venus, rationally dissected into two separate fragments. […] Fusion constructs were transfected into HEK293T cells with a (Gly4Ser)2 linker between the AR/SRC-1 and YFP fragment genes to facilitate complementation when interacting proteins bring fragments into close proximity. The construct is stably expressed in HEK293T cells. […] Images were acquired on an Evotec Opera at 2 wavelengths (488 and 635nm), and the ratio of fluorescence in the nucleus relative to fluorescence in the cytoplasm (N/C Ratio) in the 488nm channel was calculated for a minimum of 400 cells per image. Both agonists and antagonists of the AR receptor induce nuclear translocation to varying degrees. […] The OT AR/SRC-1 assay was also run for 16 hours (see description for OT_AR_ARSRC1_0960).
As for `O=C(O)COc1cc(Cl)c(Cl)cc1Cl`, the call was inactive. Still for that read-out and setting: for `O=S1(=O)OC(c2cc(Br)c(O)c(Br)c2)(c2cc(Br)c(O)c(Br)c2)c2ccccc21` the value was “inactive”. The AC50 is the concentration giving half of the maximal activity seen. As for `CC(=Cc1ccccc1)[N+](=O)[O-]`, the AC50 was 16.7 µM (active). On to `O=S1OC[C@@H]2[C@H](CO1)[C@]1(Cl)C(Cl)=C(Cl)[C@@]2(Cl)C1(Cl)Cl` (stereo not given in full), for which the compound was classed as inactive. On the same count and under the same terms, for `CNC(=O)O/N=C/C(C)(C)S(C)(=O)=O` the value was “inactive”; for `Cc1cc(Cl)ccc1OCCCC(=O)O`, “inactive”.

For `O=[N+]([O-])c1ccc(Cl)c([N+](=O)[O-])c1`, the concentration at half-maximal activity (AC50) is 9.86 µM (active). `O=C(NC(=O)c1c(F)cccc1F)Nc1cc(Cl)c(OC(F)(F)C(F)C(F)(F)F)cc1Cl` (stereo not given): the call was inactive. Still for that read-out and setting: as for `N#CCC#N`, the entry is “inactive”. The same measure, in the same setting: as for `C=CC(Cl)CCl` (stereo not given), the entry is “inactive”. `O=C(CCl)Nc1ccccc1`: the AC50 was 28.2 µM (active).

As for `O=C(N[C@H]1CN2CCC1CC2)c1ccc2c(c1)OCCO2`, the compound was classed as inactive. On the same count and under the same terms, as for `O=C1c2ccccc2C(=O)C1C(=O)C(c1ccccc1)c1ccc(Cl)cc1` (stereo not given), the entry is “inactive”; as for `COCCl`, “inactive”. As to `CC(C)N(C(=O)CCl)c1ccccc1`, the concentration at half-maximal activity (AC50) was 45.7 µM (active).
